Measured values as given in PubChem BioAssay (Tox21).
Inconclusive results are not listed. Active and inactive are the calls of the source. Unless noted, the call rests on the fitted dose curve.

Tests used:
[1] = Nuclear factor erythroid 2-related factor 2/antioxidant responsive element (Nrf2/ARE) small molecule agonists: qHTS cell viability counter screen in human keratinocytes (AID 1919968; active means well fitted cell-killing curve with a large enough effect in the repeat runs; further: nearly all actives have a fitted effect of over 55% in size)
Procedure, shortened: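 Seed 1,500 KeratinoSens cells per well, then incubate 5 h at 37 C/5% CO2. Add compounds in DMSO and incubate 23 h. Add CellTiter-Fluor, wait 1 h and read fluorescence.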

[2] = Nuclear factor erythroid 2-related factor 2/antioxidant responsive element (Nrf2/ARE) small molecule agonists: luciferase reporter gene qHTS assay in human keratinocytes (AID 1919969); further: nearly all actives have a fitted effect of over 35% in size
[3] = target: Gonadotropin-releasing hormone receptor (Homo sapiens) (UniProt P30968); assay: Human gonadotropin-releasing hormone receptor (GnRHR) small molecule agonists, calcium flux assay in GnRHR-HEK293 cells (AID 1920063); further: nearly all actives have a fitted effect of over 35% in size
Procedure, shortened: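 Cells: HEK293 stably expressing human GnRHR. Steps: overnight (18 h) culture, 1 h calcium dye loading at 37 C, compound addition, kinetic fluorescence read at 480/540 nm. Each compound tested at 15 concentrations in triplicate.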

[4] = p53 small molecule agonists, cell-based qHTS assay with rat liver microsomes (AID 1963578)
Procedure, shortened: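 With rat liver microsomes and NADPH present (0.5 mg/mL final each), p53RE-bla cells are treated with compound for 16 h at 37 C. LiveBLAzer detection mixture is then applied for 2 h at room temperature in the dark.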

[5] = p53 small molecule agonists, cell-based qHTS assay with human liver microsomes: qHTS cell viability counter screen (AID 1963579); further: nearly all actives have a fitted effect of over 45% in size
Procedure, shortened: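 In this multiplexed counter screen, the reporter plates were subsequently treated with CellTiter-Glo so that cell viability, reflected by luminescence, could be recorded for p53RE-bla cells dosed 16 h with compounds under microsomal activation (HLM and NADPH).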

[6] = p53 small molecule agonists, cell-based qHTS assay with rat liver microsomes: qHTS cell viability counter screen (AID 1963580); further: nearly all actives have a fitted effect of over 45% in size
Procedure, shortened: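 Intracellular ATP, by CellTiter-Glo luminescence, defines viability. HCT-116 p53RE-bla cells, 4,000 per well, were compound-treated in the presence of rat liver microsomes and NADPH for 16 h at 37 C.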

[7] = p53 small molecule agonists, cell-based qHTS assay: qHTS cell viability counter screen (AID 1963581); further: nearly all actives have a fitted effect of over 45% in size
Procedure, shortened: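 Cells: HCT-116 with p53 response element-driven beta-lactamase. Treatment: 16 h, 37 C, compounds in DMSO. Read: CellTiter-Glo luminescence after 30 min RT.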

[8] = p53 small molecule agonists, cell-based qHTS assay (AID 1963582; active means well fitted activation curve with a large enough effect in the signal ratio in the repeat runs, not every such curve was filed as active; the % refers to the signal ratio)
Procedure, shortened: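 Quantitative HTS in p53RE-bla cells: after a 5 h settling period, compounds delivered in DMSO were left on cells for 16 h at 37 C, and reporter induction was measured as fluorescence following 2 h substrate loading.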

[9] = target: 5-hydroxytryptamine receptor 2A (Homo sapiens) (UniProt P28223); assay: 5-hydroxytryptamine receptor 2A (HTR2A) small molecule antagonists, cell-based qHTS assay (AID 1963586); further: nearly all actives have a fitted effect of over 45% in size
Procedure, shortened: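 Antagonist-mode intracellular calcium assay: DOI (4 nM) added after 5 min compound pre-incubation at room temperature to dye-loaded HTR2A-CHO cells. Fluorescence followed for 3 min, sampled every second.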

[10] = target: 5-hydroxytryptamine receptor 2A (Homo sapiens) (UniProt P28223); assay: 5-hydroxytryptamine receptor 2A (HTR2A) small molecule agonists, cell-based qHTS assay (AID 1963587); further: nearly all actives have a fitted effect of over 30% in size
Procedure, shortened: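 Kinetic calcium-flux fluorescence (2 min, 1 sec intervals) after compound addition in agonist mode. HTR2A-CHO cells were cultured 18 h, then dye-loaded 1 h at 37 C.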

[11] = target: Muscarinic acetylcholine receptor M1 (Homo sapiens) (UniProt P11229); assay: Cholinergic receptor muscarinic 1 (CHRM1) small molecule antagonists, cell-based qHTS assay (AID 1963588); further: nearly all actives have a fitted effect of over 40% in size
Procedure, shortened: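 CHRM1-CHO calcium-flux assay, antagonist mode. Cells were seeded 18 h, dye-loaded 1 h at 37 C and given compound for 5 min at RT, then acetylcholine was added at 50nM. FDSS fluorescence was read 3 min; 15 concentrations, three runs.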

[12] = cAMP Responsive Elements (CRE) small molecule agonists, cell-based qHTS assay (AID 1963590)
Procedure, shortened: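 Agonist mode qHTS in CRE-bla HEK 293T cells: compounds dosed from DMSO for 3 h at 37 C/5% CO2, followed by LiveBLAzer B/G FRET substrate for 2 h at room temperature.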

[13] = target: Beta-2 adrenergic receptor (Homo sapiens) (UniProt P07550); assay: Adrenergic beta2 receptor (ADRB2) small molecule antagonists, cell-based qHTS assay (AID 1963592); further: series mostly up to about 92 µM; nearly all actives have a fitted effect of over 50% in size
Procedure, shortened: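 Cells (CHO, stable ADRB2 overexpression) incubated 18-20hr at 37C; compounds added from DMSO; agonist mix (1nM isoproterenol, 100uM IBMX, 25uM Ro-20-1724) added; 0.5hr RT; d2-cAMP and anti-cAMP-cryptate added; 1hr RT; 665/615 nm read.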

[14] = target: D(2) dopamine receptor (Homo sapiens) (UniProt P14416); assay: Dopamine D2 receptor (DRD2) small molecule agonists, cell-based qHTS assay (AID 1963594); further: nearly all actives have a fitted effect of over 35% in size
Procedure, shortened: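 cAMP accumulation in DRD2-HEK293 cells measured by HTRF after 1 h detection; compounds added 10 min before NKH477 (200nM […]) forskolin-analogue stimulation, 30 min at room temperature, with Ro20-1724 present at 0.1 mM final.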

[15] = target: D(2) dopamine receptor (Homo sapiens) (UniProt P14416); assay: Dopamine D2 receptor (DRD2) small molecule antagonists, cell-based qHTS assay (AID 1963595; active means well fitted inhibition curve with a large enough effect in the signal ratio in the repeat runs, with a control signal flat; the % refers to the signal ratio)
Procedure, shortened: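 HEK293 cells stably expressing DRD2 were preincubated with 0.1 mM Ro20-1724, then with compound for 10 min at room temperature. Cells were stimulated with 200 nM NKH477 plus 12 nM quinpirole for 30 min, and cAMP was read by HTRF.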

[16] = G protein-coupled receptor (GPCR) small molecule agonists, calcium flux assay: HEK293 wild type cell line counter screen (AID 1920065)
Procedure, shortened: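 Counter-screen of the Tox21 10K library for non-specific calcium release: dye-loaded cells received compounds in DMSO and were monitored by kinetic fluorescence (480/540 nm, 3 min). Fifteen concentrations, run in triplicate.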

[17] = p53 small molecule agonists, cell-based qHTS assay with human liver microsomes (AID 1963577);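 further: p53 response element beta-lactamase reporter cells with liver microsomes plus NADPH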
Procedure, shortened: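 16 h, 37 C exposure of p53RE-bla cells to compounds with human liver microsomes and NADPH (0.5 mg/mL final each); detection via LiveBLAzer mixture, 2 h dark at room temperature.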

[18] = target: Muscarinic acetylcholine receptor M1 (Homo sapiens) (UniProt P11229); assay: Cholinergic receptor muscarinic 1 (CHRM1) small molecule agonists, cell-based qHTS assay (AID 1963589); further: nearly all actives have a fitted effect of over 35% in size
Procedure, shortened: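 Agonist-mode qHTS in CHO cells stably carrying human muscarinic M1. Intracellular calcium is tracked by fluorescence every second after compound transfer; each compound runs at 15 concentrations in three independent runs.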

[19] = cAMP Responsive Elements (CRE) small molecule antagonists, cell-based qHTS assay (AID 1963591; active means well fitted inhibition curve with a large enough effect in the signal ratio in the repeat runs, not every such curve was filed as active; the % refers to the signal ratio)
Procedure, shortened: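 Antagonist mode: test compounds are co-incubated with the adenylyl cyclase activator NKH477 (0.25 uM final) on CRE-bla HEK293T cells for 3 h at 37 °C, followed by LiveBLAzer substrate loading.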

[20] = target: Beta-2 adrenergic receptor (Homo sapiens) (UniProt P07550); assay: Adrenergic beta2 receptor (ADRB2) small molecule agonists, cell-based qHTS assay (AID 1963593);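 further: CHO cells stably overexpressing human ADRB2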
Procedure, shortened: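 CHO cells stably over-expressing ADRB2 were plated overnight at 37C, then dosed with compounds plus a stimulation mix containing 100uM IBMX and 25uM Ro-20-1724 for 0.5hr at room temperature. cAMP was measured by HTRF competition, 1hr.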
On the % scale 0 is the no-effect control and ±100 the full control effect.

Chain of Muscarinic acetylcholine receptor M1 (Homo sapiens) (P11229 whole entry, looked up): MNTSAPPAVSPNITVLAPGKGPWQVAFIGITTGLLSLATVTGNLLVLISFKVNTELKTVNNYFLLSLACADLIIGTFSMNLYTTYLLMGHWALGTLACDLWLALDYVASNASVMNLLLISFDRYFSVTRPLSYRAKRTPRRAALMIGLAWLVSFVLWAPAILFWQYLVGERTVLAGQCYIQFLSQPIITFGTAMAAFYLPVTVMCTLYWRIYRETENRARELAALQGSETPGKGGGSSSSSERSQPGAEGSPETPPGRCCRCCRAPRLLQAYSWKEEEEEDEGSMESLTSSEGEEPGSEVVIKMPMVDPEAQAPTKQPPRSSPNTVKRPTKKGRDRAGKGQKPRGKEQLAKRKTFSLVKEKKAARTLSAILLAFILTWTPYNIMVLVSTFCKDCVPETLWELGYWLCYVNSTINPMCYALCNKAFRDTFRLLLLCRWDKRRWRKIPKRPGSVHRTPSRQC
Chain of Beta-2 adrenergic receptor (Homo sapiens) (P07550 whole entry, looked up): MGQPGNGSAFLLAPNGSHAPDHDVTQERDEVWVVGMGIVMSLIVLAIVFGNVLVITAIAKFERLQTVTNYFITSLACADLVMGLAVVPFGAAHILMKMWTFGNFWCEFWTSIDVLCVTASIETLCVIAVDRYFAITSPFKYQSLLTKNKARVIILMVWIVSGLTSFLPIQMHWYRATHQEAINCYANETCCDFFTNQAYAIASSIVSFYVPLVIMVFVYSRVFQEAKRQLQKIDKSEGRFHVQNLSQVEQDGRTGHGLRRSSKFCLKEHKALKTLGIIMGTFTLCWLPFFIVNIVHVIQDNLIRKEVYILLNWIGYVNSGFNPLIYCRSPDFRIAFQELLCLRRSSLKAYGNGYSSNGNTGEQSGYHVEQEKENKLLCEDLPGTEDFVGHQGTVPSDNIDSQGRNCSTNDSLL
Chain of Gonadotropin-releasing hormone receptor (Homo sapiens) (P30968 whole entry, looked up): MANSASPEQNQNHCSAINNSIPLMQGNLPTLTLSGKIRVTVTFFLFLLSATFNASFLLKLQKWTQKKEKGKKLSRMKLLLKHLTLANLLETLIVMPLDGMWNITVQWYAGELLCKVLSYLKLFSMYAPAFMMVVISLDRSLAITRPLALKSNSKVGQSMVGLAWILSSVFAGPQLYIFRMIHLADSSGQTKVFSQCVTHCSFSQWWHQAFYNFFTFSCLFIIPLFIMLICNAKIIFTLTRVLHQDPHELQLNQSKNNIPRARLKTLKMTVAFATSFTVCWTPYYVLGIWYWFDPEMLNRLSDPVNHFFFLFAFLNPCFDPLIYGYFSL
Chain of D(2) dopamine receptor (Homo sapiens) (P14416 whole entry, looked up): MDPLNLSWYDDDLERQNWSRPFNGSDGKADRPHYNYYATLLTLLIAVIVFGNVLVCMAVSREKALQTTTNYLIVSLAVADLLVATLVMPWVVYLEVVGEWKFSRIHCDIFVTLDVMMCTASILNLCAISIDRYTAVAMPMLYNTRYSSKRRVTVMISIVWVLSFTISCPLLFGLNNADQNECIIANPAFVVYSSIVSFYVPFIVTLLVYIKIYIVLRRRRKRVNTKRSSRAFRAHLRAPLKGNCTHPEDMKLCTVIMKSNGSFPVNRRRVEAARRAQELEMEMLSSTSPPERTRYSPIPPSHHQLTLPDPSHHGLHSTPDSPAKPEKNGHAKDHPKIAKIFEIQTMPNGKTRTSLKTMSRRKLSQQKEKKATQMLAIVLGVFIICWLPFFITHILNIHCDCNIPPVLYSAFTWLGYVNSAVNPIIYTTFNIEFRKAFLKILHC
Chain of 5-hydroxytryptamine receptor 2A (Homo sapiens) (P28223 whole entry, looked up): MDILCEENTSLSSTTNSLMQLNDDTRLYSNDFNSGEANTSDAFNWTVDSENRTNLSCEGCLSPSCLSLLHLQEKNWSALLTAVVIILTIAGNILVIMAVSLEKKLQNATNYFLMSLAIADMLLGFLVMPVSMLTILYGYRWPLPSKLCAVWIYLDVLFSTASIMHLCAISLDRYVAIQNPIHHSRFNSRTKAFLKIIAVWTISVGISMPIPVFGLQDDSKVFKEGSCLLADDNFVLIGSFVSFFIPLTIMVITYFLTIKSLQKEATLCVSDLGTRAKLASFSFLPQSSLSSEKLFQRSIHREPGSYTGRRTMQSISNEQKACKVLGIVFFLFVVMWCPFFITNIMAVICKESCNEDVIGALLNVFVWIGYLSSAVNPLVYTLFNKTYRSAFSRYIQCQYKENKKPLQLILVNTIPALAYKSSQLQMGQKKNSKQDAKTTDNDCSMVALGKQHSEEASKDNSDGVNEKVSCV

O=C(c1ccccc1)c1cccc(O)c1
inactive: Potency [1] | Potency [2] | Potency [3] | Potency [4] | Potency [5] | Potency [6] | Potency [7] | Potency [8] | Potency [9] | Potency [10] | Potency [11] | Potency [12] | Potency [13] | Potency [14] | Potency [15]

CC(O)COC(C)(C)C (stereo not given)
inactive: Potency [1] | Potency [2] | Potency [3] | outcome [16] | Potency [17] | Potency [4] | Potency [5] | Potency [6] | Potency [7] | Potency [8] | Potency [9] | Potency [10] | Potency [11] | Potency [18] | Potency [12] | Potency [19] | Potency [13] | Potency [14]

COc1ccc(/C=C/S(=O)(=O)NC(=O)c2ccc(C)cc2Cl)cc1
inactive: Potency [1] | Potency [2] | Potency [3] | Potency [17] | Potency [4] | Potency [5] | Potency [9] | Potency [10] | Potency [18] | Potency [12] | Potency [20] | Potency [14] | Potency [15]

O=[N+]([O-])c1ccc(F)c(Cl)c1
inactive: Potency [1] | Potency [2] | Potency [3] | Potency [17] | Potency [5] | Potency [6] | Potency [7] | Potency [8] | Potency [10] | Potency [11] | Potency [18] | Potency [12] | Potency [19] | Potency [14] | Potency [15]

COc1ccccc1OC(=O)Oc1ccccc1OC
inactive: Potency [1] | Potency [2] | Potency [3] | Potency [17] | Potency [4] | Potency [6] | Potency [8] | Potency [9] | Potency [10] | Potency [11] | Potency [18] | Potency [12] | Potency [20] | Potency [14] | Potency [15]

CCCCCCCCCCCCCCCCCl
inactive: activity change, negative = cytotoxicity [1] -5.35% [at 19 µM] | activity, positive = activation [2] -7.33% [at 19 µM] | activity change [3] 0.762% [at 11.8 µM, hits give high values] | activation [17] 1.18% [at 13.5 µM] | activation [4] 0.0918% [at 13.6 µM] | activity change, negative = cytotoxicity [5] 0.42% [at 13.5 µM] | activity change, negative = cytotoxicity [7] -1.41% [at 13.5 µM] | activation [8] 0.101% [at 13.5 µM] | activity, negative = inhibition [9] 12.6% [at 12.7 µM] | activation [10] -4.65% [at 15.9 µM] | activity, negative = inhibition [11] -6.96% [at 12.6 µM] | activation [18] -0.468% [at 15.8 µM] | activation [12] -1.81% [at 19 µM] | activity change, negative = inhibition [19] -10.5% [at 18.9 µM] | activity change, negative = inhibition [13] -9.7% [at 19 µM] | Potency [20] | activity change, negative = inhibition [15] 2.16% [at 18.9 µM]

CC(=O)C=O
inactive: Potency [1] | Potency [2] | Potency [3] | outcome [16] | Potency [17] | Potency [4] | Potency [5] | Potency [6] | Potency [7] | Potency [8] | Potency [9] | Potency [10] | Potency [11] | Potency [18] | Potency [12] | Potency [19] | Potency [13] | Potency [14] | Potency [15]

Cc1ccc(C(=O)c2ccccc2)cc1
inactive: Potency [1] | Potency [2] | Potency [3] | outcome [16] | Potency [17] | Potency [4] | Potency [5] | Potency [6] | Potency [7] | Potency [8] | Potency [9] | Potency [10] | Potency [11] | Potency [18] | Potency [13] | Potency [20] | Potency [14] | Potency [15]
